Results: PubChem BioAssay (NCI)
This is part of a sample that, as a whole, favours compounds with a hit. Of some 83,000 tested, about 20% had one in any assay.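 Single-concentration screen, 48 h exposure, 96-well plates. Endpoint: percent growth. Below 10 = active.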 Calls of active or inactive are those of the source.

Tested on: SF-539 CNS
Experiment: NCI-60 one-dose screen, 48 h (100 = growth as untreated, 0 = no growth, -100 = all killed)
Conditions: 10 µM unless noted

SMILES | growth
CC1(C)NCCC[C@]2(C)[C@H]3CC=C4[C@@H]5C[C@](C)(COC(=O)c6ccccc6C(=O)O)CC[C@]5(C)CC[C@@]4(C)[C@]3(C)CC[C@@H]12 | 66.6% (inactive)
COc1ccccc1Nc1nnc(COc2ccc(CNC(=O)CCCC/C=C/C(C)C)cc2OC)o1 | 93.4% (inactive)
Cc1c(CN(C)C)cc(C(C)C)cc1C(C)C | 118% (inactive)
COC1=C(OC)C(=O)c2ccccc2C1=O | 102% (inactive)
COc1ccc(C(=O)CN2C(=O)NC(c3ccccc3)(c3ccccc3)C2=O)cc1 | 92.9% (inactive)
CCNc1nnc(COc2ccc(CNC(=O)CCCC/C=C/C(C)C)cc2OC)o1 | 104% (inactive)
CCS(=O)(=O)OCCO[C@H]1Cc2cc3ccc(=O)oc3cc2OC1(C)C | 100% (inactive)
CC(C)OC(=O)[C@H](C)N[P@@](=O)(OC[C@@]1(C)O[C@@H](n2cc(F)c(N)nc2=O)C[C@@H]1O[P@](=O)(N[C@@H](C)C(=O)OC(C)C)Oc1ccccc1)Oc1ccccc1 | 63.3% (inactive)
CC[C@@H](C)/C=C(C)/C=C/C(=O)c1c(O)c(-c2ccc(OC(=O)[C@@]34CC[C@@](C)(C(=O)O3)C4(C)C)cc2)cn(O)c1=O | 16.7% (inactive)
COc1cc(-c2nc(/C=C3/C(=O)Nc4ccccc43)c3ccccn23)cc(OC)c1OC | 83.6% (inactive)
COc1ccc(Cn2cc3c(c2-c2ccccc2)CCc2cnoc2-3)cc1OC | -22.1% (active)
COc1ccc(Cn2cc3c(c2)-c2oncc2CC3)cc1OC | -21.5% (active)
Cc1cc(CSc2ccc(Cl)cc2)ccc1N | 62.9% (inactive)
O=C(/C=C1\C(=O)N(Cc2ccccc2)c2ccccc21)c1ccc(OCCN2CCCCC2)cc1 | 51.9% (inactive)
CCCCN(CCCC)CC(O)CN(CC)CC (configuration not stated) | 108% (inactive)
COc1ccc(/C=C2\CCCC3=C2N=C2SC=NN2C3c2ccc(OC)c(OC)c2)cc1OC (configuration not stated) | 37.4% (inactive)
CC1(c2ccc(Br)cc2)NC(=O)NC1=O (configuration not stated) | 100% (inactive)
O=C1C(Cl)=C(SC2=NCCN2)C(=O)c2ccccc21 | 105% (inactive)
COc1ccc(Cn2cc3c(c2-c2ccc(OC)cc2)CCc2cnoc2-3)cc1 | -28% (active)

SMILES | growth
Cc1ccc(C(=O)NN)cc1 | 114% (inactive)
O=S(=O)(O)c1ccc2c(c1)Sc1cc(S(=O)(=O)O)ccc1O2 | 117% (inactive)
NNC(=S)N1N=C(c2cc3ccccc3o2)CC1c1c[nH]c2ccccc12 (configuration not stated) | 57.9% (inactive)
O=C(O)c1occ(Cl)c1Cl | 111% (inactive)
Cc1nnc(-c2cc3c(ccc4ccccc43)oc2=O)c2cn(-c3ccc(Cl)cc3)nc12 | 114% (inactive)
O=C(/C=C/c1c[nH]c2ccccc12)c1cc2ccccc2o1 | 82.1% (inactive)
C=CCN(C)C | 109% (inactive)
COc1ccc(/C=C2\SC(=O)N(Cc3cc(=O)oc4ccc(OC)cc34)C2=O)cc1 | 89.6% (inactive)
CCCCCC(=C/c1ccccc1)/C=N/N=C(N)N | 45.5% (inactive)
CC1(C)Oc2cc3oc(=O)ccc3cc2C[C@@H]1OCCOS(=O)(=O)c1ccc(C#N)cc1 | 96.6% (inactive)
CC1=C[C@@H]2c3c(c(O)c(O)c4oc5cc(O)cc(O)c5c(=O)c34)[C@@H](c3cc(O)c(O)c4oc5cc(O)cc(O)c5c(=O)c34)[C@@H]2C(C)(C)C1 | -5.82% (active)
C=C(C)[C@@H]1CC[C@]2(COC(=O)c3ccccc3C(=O)O)CC[C@]3(C)[C@H](CC[C@@H]4[C@@]5(C)CCCNC(C)(C)[C@@H]5CC[C@]43C)[C@@H]12 | 75.7% (inactive)
O=S(=O)(Cc1cccc2c(CS(=O)(=O)c3ccc(Cl)cc3)cccc12)c1ccc(Cl)cc1 | 94.3% (inactive)
COC(=O)/C=C/c1cc(O)c2oc(-c3ccc(O)c(O)c3)c(C(=O)OC)c2c1 | 2.83% (active)
COC(=O)Nc1nc2ccc(C(=O)c3ccccc3N(C)C3COC3)cc2[nH]1 | 9.06% (active)
COc1ccccc1Cn1cc2c(c1)-c1oncc1CC2 | -13.8% (active)
CC([C@H]1CC=C2C3CCC4=C[C@@H](N(C)C)CC[C@]4(C)C3CC[C@@]21C)N(C)C (some centres not stated) | 4.25% (active)
O=C1c2ccccc2CCc2ccccc21 | 107% (inactive)
